The record followed here is PubChem BioAssay (NCATS).

Test [1] can be described thus: Viability qHTS for spleen associated tyrosine kinase inhibitor (SYKi) naive MV4-11 cells (AID 1963823). Note: nearly all actives have a fitted effect of over 40% in size. The method in brief: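 In this viability screen, compounds acted on SYK inhibitor naive MV4-11 cells for three days (72 hr, 37 C). Remaining viable cells were measured by CellTiter-Glo luminescence following a 10 min room-temperature development.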
A general note: In qHTS, concentration-response curves come from the screen itself.

Test [2] is described as follows: Viability qHTS for spleen associated tyrosine kinase inhibitor (SYKi) drug resistant MV4-11 cells (AID 1963824). Note: nearly all actives have a fitted effect of over 35% in size. The method in brief:
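SYK-inhibitor-resistant MV4-11 AML cells were seeded at 500 per well onto compound and cultured 72 hours (37 °C, 5% CO2). CellTiter-Glo was then added, and after 10 min at room temperature, luminescence gave viability.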

Records with an inconclusive call do not appear. Calls of active or inactive are those of the source. Calls come from the whole dose curve; as a rule, active = well fitted cell-killing curve with a large enough effect; inconclusive = small, poorly fitted or top-dose-only effect, or effect the other way; inactive = no such curve, though single readings can be large or run the other way.
Potency is the fitted concentration of half-maximal effect.

With `CC(=O)c1ccc(O[C@@H]2O[C@H](CO[C@@H]3OC[C@@H](O)[C@H](O)[C@H]3O)[C@@H](O)[C@H](O)[C@H]2O)cc1`, the Potency result in test [1] and in test [2] was “inactive” in each case.
On to `C=C(C)C(=O)O[C@H]1[C@H]2C(=C)C(=O)O[C@@H]2/C=C(\CO)CC/C=C(/C=O)[C@@H]1O`, for which the Potency in test [1] was 10100 nM (active); in test [2] it was 9040 nM (active).
For the molecule `O=C(/C=C/c1ccc2ccccc2n1)c1ccncc1`, the figures for the Potency in test [1] and in test [2] were 1460 nM (active) and 1640 nM (active), respectively.
Consider `CC(C)c1cc(C(=O)N2CC[C@H](NC(=O)C3CC3)C2)n[nH]1`, for which the Potency entry in test [1] and in test [2] was “inactive” in each case.
Turning to `COC(=O)[C@@]1(C)CC[C@]2(C(=O)O[C@@H]3O[C@H](CO)[C@@H](O)[C@H](O)[C@H]3O)CC[C@]3(C)C(=CCC4[C@@]5(C)CC[C@H](O[C@@H]6O[C@H](C(=O)O)[C@@H](O)[C@H](O)[C@H]6O)C(C)(C)C5CC[C@]43C)[C@@H]2C1` (some centres undefined), the viability (% of control) in test [1] was 68.6% [at 9.25 µM] (inactive). Also, in test [2], the viability, % of control was 81.9% [at 9.25 µM] (inactive).
As for `CC1OC2OC(=O)C3(C)CC4=C(CO)C5=C(CC(=O)C4(C)C(C1=O)C23)C(C)(C)OC(=O)C5` (centres undefined), the Potency entry in test [1] and in test [2] was “inactive” each time.
Consider `C=C1C(=O)OC2/C=C(\CO)CC/C=C(\C=O)C(OC)C(OC(=O)C(C)CC)C12` (centres undefined), for which the values for the Potency in test [1] and in test [2] were 10000 nM (active) and 2520 nM (active), respectively.
In the case of `COc1c(O[C@@H]2O[C@H](CO)[C@@H](O)[C@H](O)[C@H]2O)c(CCC(=O)O)cc2ccoc12`, the Potency entry in test [1] and in test [2] was “inactive” each time.
As to `O=C(NCCN1CCOCC1)c1cc2c(Oc3ccc(NC(=O)C4(C(=O)Nc5ccc(F)cc5)CC4)cc3)ccnc2[nH]1`, the Potency in test [1] is 25.9 nM (active); in test [2] it was 41.1 nM (active).
`CCCCC1CCN(CCCC(=O)c2ccccc2C)CC1`: the figures for the Potency in test [1] and in test [2] were 16400 nM (active) and 13000 nM (active), respectively.
On to `CC1(O)CCC2C(C3C1CCC3(C)O)C2(C)C` (centres undefined), for which the Potency entry in test [1] and in test [2] was “inactive” throughout.
As for `C[C@@]1(C(=O)O)CCC[C@@]2(C)C3=CC[C@H]4C[C@@]3(CC[C@H]12)CC4(O)CO` (some centres undefined), the Potency entry in test [1] and in test [2] was “inactive” each time.
Consider `NS(=O)(=O)c1ccc(S(=O)(=O)Nc2cccc3c(Cl)c[nH]c23)cc1`, for which the Potency is 235 nM (active) in test [1] and 332 nM (active) in test [2].
Taken in the same sequence, the figures for `C=C(C)C(=O)OC1CC2(C)OC(=CC2=O)C(=C)CC2OC(=O)C(=C)C12` (centres undefined) were 255 nM (active) and 360 nM (active).
For `NC(=O)C(O[C@@H]1O[C@H](CO[C@@H]2O[C@H](CO)[C@@H](O)[C@H](O)[C@H]2O)[C@@H](O)[C@H](O)[C@H]1O)c1ccccc1` (some centres undefined), the Potency entry in test [1] and in test [2] was “inactive” each time.
As for `CC1(C)CC[C@]2(C(=O)O[C@@H]3O[C@H](CO)[C@@H](O)[C@H](O)[C@H]3O)CC[C@]3(C)C(=CCC4[C@@]5(C)C[C@@H](O)[C@H](O)[C@@](C)(CO)C5[C@H](O)C[C@]43C)C2[C@@H]1O` (some centres undefined), the Potency entry in test [1] and in test [2] was “inactive” throughout.
Regarding `COc1cc(C2OCC3(O)C(c4ccc(O[C@@H]5O[C@H](CO)[C@@H](O)[C@H](O)[C@H]5O)c(OC)c4)OCC23O)ccc1O` (some centres undefined), the Potency entry in test [1] and in test [2] was “inactive” throughout.
As to `COC(=O)C12CCC(C)C(C)C1C1=CCC3C4(C)CCC(OC(C)=O)C(C)(C)C4CCC3(C)C1(C)CC2` (centres undefined), the Potency result in test [1] and in test [2] was “inactive” each time.
On to `CCOCCn1nc(CC)c2nc(N3CCC(C(=O)O)CC3)nc(Nc3cc(C)ccn3)c21`, for which the Potency result in test [1] and in test [2] was “inactive” throughout.
Consider `COc1cc(O)cc(C)c1C(=O)O[C@@H]1[C@H](O)[C@@H](CO)O[C@H]1n1ccc(=O)[nH]c1=O`, for which the figures for the Potency in test [1] and in test [2] were 2820 nM (active) and 2000 nM (active), respectively.
Consider `CCC1C(=O)N(C)c2cnc(Nc3ccc(C(=O)NC4CCC(N5CCN(CC6CC6)CC5)CC4)cc3OC)nc2N1C(C)C` (centres undefined), for which the figures for the Potency in test [1] and in test [2] were 25.9 nM (active) and 11.6 nM (active), respectively.
As for `O=C(/C=C\c1ccc(O)cc1)N[C@@H](Cc1ccc(O)cc1)C(=O)O`, the Potency result in test [1] and in test [2] was “inactive” each time.
For the molecule `C=C(C(=O)O)[C@H]1C[C@]2(C)C(=O)CC[C@]23O[C@H]1C[C@@H]3C`, the Potency entry in test [1] and in test [2] was “inactive” throughout.
Regarding `CC(=O)OC1C(=O)C2(C)C(O)CC3OCC3(OC(C)=O)C2C(OC(=O)c2ccccc2)C2(O)CC(OC(=O)C(O)C(NC(=O)c3ccccc3)c3ccccc3)C(C)=C1C2(C)C` (centres undefined), the results for the Potency in test [1] and in test [2] were 5.8 nM (active) and 7.3 nM (active), respectively.
In the case of `CCCCCCCOc1ccc(CCC(N)(CO)CO)cc1C(F)(F)F`, the Potency was 7420 nM (active) in test [1] and 8330 nM (active) in test [2].
Regarding `O=C(/C=C/c1ccc(O)cc1)O[C@@H]1C[C@@](O)(C(=O)O)C[C@@H](O)[C@@H]1O`, the Potency result in test [1] and in test [2] was “inactive” in each case.
In the case of `N#C/C(=C1/Nc2ccccc2S1)c1ccnc(OCc2ccc(CN3CCOCC3)cc2)n1`, the Potency in test [1] is 10500 nM (active); in test [2], 8330 nM (active).
